Among the data in the supplement of paper PMC6411743 are NP40-soluble protein abundance values, retold here.

Compound in this assay: Nc1nc2c(ncn2[C@@H]2O[C@H](COP(=O)(O)OP(=O)(O)OP(=O)(O)O)[C@@H](O)[C@H]2O)c(=O)[nH]1 [guanosine triphosphate]
Briefly: NP40-soluble protein abundance relative to vehicle (solubility fold change) (ratio); higher = more soluble protein in presence of GTP. The essentials:
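Each value is a fold change relative to the detergent-processed vehicle, calculated per replicate from vsn-normalised intensities. Jurkat crude lysate received eight concentrations (0.1 to 10 mM) for 10 min at room temperature and 3 min at 37 °C, then was solubilised in 0.8% NP40 with benzonase (60 min, 4 °C). The ultracentrifuged supernatant was TMT-labelled and run by LC-MS/MS in three independent experiments.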

± gives the standard deviation of the averaged measurements. Of roughly 5,400 targets only a part is listed; those with the largest changes were picked by preference.

Chain of UniProt Q12872 (Q12872 whole entry): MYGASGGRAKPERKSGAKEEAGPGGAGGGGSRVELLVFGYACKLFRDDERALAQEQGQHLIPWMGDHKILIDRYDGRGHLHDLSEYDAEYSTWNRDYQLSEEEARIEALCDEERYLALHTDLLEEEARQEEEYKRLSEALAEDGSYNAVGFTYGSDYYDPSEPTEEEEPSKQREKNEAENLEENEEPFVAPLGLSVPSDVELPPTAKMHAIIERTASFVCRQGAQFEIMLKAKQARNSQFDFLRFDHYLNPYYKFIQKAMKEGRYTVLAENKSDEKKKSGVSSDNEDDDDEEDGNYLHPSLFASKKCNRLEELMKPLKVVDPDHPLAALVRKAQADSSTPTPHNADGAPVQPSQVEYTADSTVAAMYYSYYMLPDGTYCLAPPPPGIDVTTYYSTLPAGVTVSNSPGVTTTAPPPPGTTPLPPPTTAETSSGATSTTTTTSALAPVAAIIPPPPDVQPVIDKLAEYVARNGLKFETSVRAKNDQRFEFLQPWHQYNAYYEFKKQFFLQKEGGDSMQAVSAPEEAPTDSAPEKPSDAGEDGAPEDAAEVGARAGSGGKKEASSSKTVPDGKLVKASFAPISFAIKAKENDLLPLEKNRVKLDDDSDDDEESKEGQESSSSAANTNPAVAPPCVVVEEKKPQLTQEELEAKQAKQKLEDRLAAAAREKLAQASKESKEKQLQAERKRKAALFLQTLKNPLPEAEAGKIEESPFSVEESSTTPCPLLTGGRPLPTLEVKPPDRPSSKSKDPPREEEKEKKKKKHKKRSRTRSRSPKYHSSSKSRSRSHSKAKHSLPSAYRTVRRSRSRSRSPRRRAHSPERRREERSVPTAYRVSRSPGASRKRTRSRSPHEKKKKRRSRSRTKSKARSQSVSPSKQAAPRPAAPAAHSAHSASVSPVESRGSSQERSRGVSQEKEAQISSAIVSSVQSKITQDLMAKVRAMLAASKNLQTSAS
Chain of UniProt Q14789 (Q14789 whole entry): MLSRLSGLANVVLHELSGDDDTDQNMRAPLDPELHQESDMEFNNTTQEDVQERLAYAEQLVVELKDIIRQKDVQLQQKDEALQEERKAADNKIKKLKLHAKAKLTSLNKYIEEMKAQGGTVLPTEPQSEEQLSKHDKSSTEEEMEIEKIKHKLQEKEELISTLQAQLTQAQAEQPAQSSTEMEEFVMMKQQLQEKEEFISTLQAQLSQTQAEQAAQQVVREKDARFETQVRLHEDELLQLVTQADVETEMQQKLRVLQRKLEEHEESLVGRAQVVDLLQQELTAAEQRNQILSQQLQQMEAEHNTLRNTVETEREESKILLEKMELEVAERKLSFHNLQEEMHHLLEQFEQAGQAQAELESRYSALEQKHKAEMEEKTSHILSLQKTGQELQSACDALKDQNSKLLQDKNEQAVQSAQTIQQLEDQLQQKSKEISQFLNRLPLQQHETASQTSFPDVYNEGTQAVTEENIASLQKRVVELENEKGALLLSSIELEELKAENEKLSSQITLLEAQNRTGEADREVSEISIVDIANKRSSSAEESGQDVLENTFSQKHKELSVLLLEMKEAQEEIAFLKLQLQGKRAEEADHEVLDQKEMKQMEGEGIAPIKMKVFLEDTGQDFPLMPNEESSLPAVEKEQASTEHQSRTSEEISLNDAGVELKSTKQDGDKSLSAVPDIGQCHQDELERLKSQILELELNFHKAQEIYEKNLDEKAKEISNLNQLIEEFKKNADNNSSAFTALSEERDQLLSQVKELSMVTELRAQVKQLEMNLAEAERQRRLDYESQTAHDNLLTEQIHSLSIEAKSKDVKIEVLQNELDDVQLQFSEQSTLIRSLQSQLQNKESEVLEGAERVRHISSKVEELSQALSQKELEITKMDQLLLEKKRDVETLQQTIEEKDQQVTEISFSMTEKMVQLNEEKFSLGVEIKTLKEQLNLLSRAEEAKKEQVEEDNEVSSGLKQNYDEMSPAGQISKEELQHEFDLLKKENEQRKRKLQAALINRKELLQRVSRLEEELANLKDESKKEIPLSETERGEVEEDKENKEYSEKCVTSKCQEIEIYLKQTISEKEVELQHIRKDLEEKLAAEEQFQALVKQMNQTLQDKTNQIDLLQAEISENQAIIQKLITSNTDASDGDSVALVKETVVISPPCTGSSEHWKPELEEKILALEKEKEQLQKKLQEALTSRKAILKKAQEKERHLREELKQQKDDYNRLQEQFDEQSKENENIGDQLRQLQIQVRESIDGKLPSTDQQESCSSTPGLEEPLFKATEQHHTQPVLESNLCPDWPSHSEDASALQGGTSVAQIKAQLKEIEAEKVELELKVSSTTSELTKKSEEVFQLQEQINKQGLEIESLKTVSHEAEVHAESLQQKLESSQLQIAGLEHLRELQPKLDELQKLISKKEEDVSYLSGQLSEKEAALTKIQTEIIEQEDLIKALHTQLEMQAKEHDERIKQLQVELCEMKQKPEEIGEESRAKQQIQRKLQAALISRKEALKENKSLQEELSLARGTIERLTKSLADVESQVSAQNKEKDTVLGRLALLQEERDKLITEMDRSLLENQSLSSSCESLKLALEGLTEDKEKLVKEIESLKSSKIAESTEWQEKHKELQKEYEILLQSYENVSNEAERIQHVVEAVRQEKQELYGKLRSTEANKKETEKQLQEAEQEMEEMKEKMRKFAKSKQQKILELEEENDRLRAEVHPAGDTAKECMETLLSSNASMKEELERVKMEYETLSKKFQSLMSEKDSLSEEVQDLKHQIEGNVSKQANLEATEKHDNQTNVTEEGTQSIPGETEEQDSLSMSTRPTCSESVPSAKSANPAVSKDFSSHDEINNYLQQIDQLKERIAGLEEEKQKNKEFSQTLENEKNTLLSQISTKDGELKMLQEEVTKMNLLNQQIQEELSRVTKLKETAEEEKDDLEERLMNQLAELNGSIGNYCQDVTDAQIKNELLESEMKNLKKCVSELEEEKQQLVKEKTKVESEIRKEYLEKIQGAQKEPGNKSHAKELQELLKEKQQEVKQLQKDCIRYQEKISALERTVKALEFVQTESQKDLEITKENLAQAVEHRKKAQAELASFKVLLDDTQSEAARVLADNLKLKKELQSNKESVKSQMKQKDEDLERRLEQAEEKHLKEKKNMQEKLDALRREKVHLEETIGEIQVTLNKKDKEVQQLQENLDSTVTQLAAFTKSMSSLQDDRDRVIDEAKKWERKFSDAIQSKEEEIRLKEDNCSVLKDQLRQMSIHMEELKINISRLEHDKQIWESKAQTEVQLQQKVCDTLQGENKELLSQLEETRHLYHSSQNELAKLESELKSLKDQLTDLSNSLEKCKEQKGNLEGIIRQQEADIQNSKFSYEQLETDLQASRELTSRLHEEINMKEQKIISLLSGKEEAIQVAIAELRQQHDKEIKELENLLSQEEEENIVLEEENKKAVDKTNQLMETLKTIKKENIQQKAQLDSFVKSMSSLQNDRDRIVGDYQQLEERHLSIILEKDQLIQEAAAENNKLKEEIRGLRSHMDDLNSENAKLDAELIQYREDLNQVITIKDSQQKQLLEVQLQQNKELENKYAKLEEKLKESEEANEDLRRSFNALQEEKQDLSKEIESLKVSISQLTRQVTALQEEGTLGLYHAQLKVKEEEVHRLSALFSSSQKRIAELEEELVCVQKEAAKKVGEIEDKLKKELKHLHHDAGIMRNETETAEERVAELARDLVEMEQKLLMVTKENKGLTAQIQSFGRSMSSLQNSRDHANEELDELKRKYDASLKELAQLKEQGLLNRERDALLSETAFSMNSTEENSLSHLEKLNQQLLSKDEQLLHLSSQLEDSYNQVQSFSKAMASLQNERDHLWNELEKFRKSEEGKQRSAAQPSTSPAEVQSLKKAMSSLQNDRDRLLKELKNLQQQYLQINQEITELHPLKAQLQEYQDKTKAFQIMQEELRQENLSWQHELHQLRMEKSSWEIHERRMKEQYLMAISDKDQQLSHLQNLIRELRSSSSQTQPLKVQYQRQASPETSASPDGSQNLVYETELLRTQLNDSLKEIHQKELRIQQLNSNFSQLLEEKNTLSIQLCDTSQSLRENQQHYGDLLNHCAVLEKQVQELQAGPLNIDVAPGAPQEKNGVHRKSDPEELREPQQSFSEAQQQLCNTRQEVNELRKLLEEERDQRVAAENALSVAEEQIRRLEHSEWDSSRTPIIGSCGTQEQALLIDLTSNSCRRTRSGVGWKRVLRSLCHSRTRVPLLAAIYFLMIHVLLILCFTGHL
Chain of UniProt Q8NC56 (Q8NC56 whole entry): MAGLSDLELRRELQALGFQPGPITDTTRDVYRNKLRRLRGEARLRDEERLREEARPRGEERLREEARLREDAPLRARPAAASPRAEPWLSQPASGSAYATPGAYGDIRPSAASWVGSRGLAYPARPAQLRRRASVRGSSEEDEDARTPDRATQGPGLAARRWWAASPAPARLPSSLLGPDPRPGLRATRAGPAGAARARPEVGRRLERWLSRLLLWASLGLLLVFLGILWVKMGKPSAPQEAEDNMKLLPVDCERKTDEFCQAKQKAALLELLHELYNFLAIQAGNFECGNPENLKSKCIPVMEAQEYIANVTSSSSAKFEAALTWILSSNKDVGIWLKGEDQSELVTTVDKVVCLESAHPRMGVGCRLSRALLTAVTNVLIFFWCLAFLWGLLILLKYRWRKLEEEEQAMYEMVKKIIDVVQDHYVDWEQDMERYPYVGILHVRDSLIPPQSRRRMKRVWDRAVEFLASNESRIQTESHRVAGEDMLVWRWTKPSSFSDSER
Chain of UniProt Q00688 (Q00688 whole entry): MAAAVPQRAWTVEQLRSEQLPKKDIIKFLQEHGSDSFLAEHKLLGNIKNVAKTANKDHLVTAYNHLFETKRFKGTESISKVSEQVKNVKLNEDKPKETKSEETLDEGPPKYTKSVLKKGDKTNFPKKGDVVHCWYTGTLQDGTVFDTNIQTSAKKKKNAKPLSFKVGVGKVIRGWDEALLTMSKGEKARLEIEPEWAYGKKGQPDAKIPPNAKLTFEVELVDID

As for MDC1 (UniProt Q14676), the NP40-soluble protein abundance was 1.1 ± 0.024 (concentration: 0.1mM); 1.14 ± 0.042 (concentration: 0.5mM); 1.23 ± 0.053 (concentration: 1mM); 1.41 ± 0.11 (concentration: 2mM); 1.66 ± 0.17 (concentration: 4mM); 1.77 ± 0.21 (concentration: 6mM). Further, the NP40-soluble protein abundance amounted to 1.86 ± 0.29 (concentration: 8mM) and 1.92 ± 0.36 (concentration: 10mM).

For the target UniProt Q49A26|Q49A26-3|Q49A26-4, the NP40-soluble protein abundance came out at 1.044 ± 0.0023 (concentration: 0.1mM); 1.06 ± 0.036 (concentration: 0.5mM); 1.15 ± 0.03 (concentration: 1mM); 1.27 ± 0.028 (concentration: 2mM); 1.52 ± 0.16 (concentration: 4mM); 1.72 ± 0.026 (concentration: 6mM). In addition, the NP40-soluble protein abundance by setting is: (concentration: 8mM) 1.97 ± 0.078; (concentration: 10mM) 2.27 ± 0.094.

Take UniProt Q8N5G2: the NP40-soluble protein abundance stood at 1.07 ± 0.1 (concentration: 0.1mM); 1.03 ± 0.089 (concentration: 0.5mM); 1.12 ± 0.15 (concentration: 1mM); 1.3 ± 0.057 (concentration: 2mM); 1.26 ± 0.24 (concentration: 4mM); 1.16 ± 0.17 (concentration: 6mM). The NP40-soluble protein abundance by setting is: (concentration: 8mM) 1.24 ± 0.21; (concentration: 10mM) 1.43 ± 0.25.

For the target UniProt Q8IX12|Q8IX12-2, the NP40-soluble protein abundance stood at 0.993 ± 0.042 (concentration: 0.1mM); 0.985 ± 0.027 (concentration: 0.5mM); 1.004 ± 0.0041 (concentration: 1mM); 0.996 ± 0.03 (concentration: 2mM); 1.08 ± 0.056 (concentration: 4mM); 1.12 ± 0.06 (concentration: 6mM). The NP40-soluble protein abundance came out at 1.17 ± 0.077 (concentration: 8mM) and 1.14 ± 0.059 (concentration: 10mM).

As to THOC7 (UniProt Q6I9Y2), the NP40-soluble protein abundance is, setting by setting: (concentration: 0.1mM) 0.999 ± 0.13; (concentration: 0.5mM) 1.15 ± 0.095; (concentration: 1mM) 1.6 ± 0.23; (concentration: 2mM) 1.92 ± 0.32; (concentration: 4mM) 2.31 ± 0.58; (concentration: 6mM) 2.51 ± 0.63. For the same target, the NP40-soluble protein abundance is, setting by setting: (concentration: 8mM) 2.43 ± 0.56; (concentration: 10mM) 2.78 ± 0.98.

Turning to UniProt Q86V48|Q86V48-2|Q86V48-3, the NP40-soluble protein abundance turned out to be 0.953 ± 0.056 (concentration: 0.1mM); 0.967 ± 0.042 (concentration: 0.5mM); 1.01 ± 0.051 (concentration: 1mM); 0.99 ± 0.097 (concentration: 2mM); 1.03 ± 0.088 (concentration: 4mM); 1.08 ± 0.081 (concentration: 6mM). The NP40-soluble protein abundance is, setting by setting: (concentration: 8mM) 1.17 ± 0.1; (concentration: 10mM) 1.2 ± 0.11.

As for FKBP3 (UniProt Q00688), the NP40-soluble protein abundance reads like this: (concentration: 0.1mM) 0.911 ± 0.048; (concentration: 0.5mM) 0.906 ± 0.066; (concentration: 1mM) 0.943 ± 0.073; (concentration: 2mM) 0.906 ± 0.081; (concentration: 4mM) 0.902 ± 0.081; (concentration: 6mM) 0.905 ± 0.082. The NP40-soluble protein abundance was 0.925 ± 0.077 (concentration: 8mM) and 0.943 ± 0.09 (concentration: 10mM).

As for ZC3H13 (UniProt Q5T200), the NP40-soluble protein abundance is, setting by setting: (concentration: 0.1mM) 1.01 ± 0.055; (concentration: 0.5mM) 1.02 ± 0.063; (concentration: 1mM) 1.07 ± 0.054; (concentration: 2mM) 1.08 ± 0.063; (concentration: 4mM) 1.12 ± 0.059; (concentration: 6mM) 1.12 ± 0.055. Moreover, the NP40-soluble protein abundance came out at 1.24 ± 0.099 (concentration: 8mM) and 1.18 ± 0.1 (concentration: 10mM).

On to FAM160B1 (UniProt Q5W0V3), for which the NP40-soluble protein abundance is, setting by setting: (concentration: 0.1mM) 1.03 ± 0.037; (concentration: 0.5mM) 1.03 ± 0.027; (concentration: 1mM) 0.964 ± 0.029; (concentration: 2mM) 0.959 ± 0.02; (concentration: 4mM) 0.9389 ± 0.0083; (concentration: 6mM) 0.922 ± 0.0022. Further, the NP40-soluble protein abundance (concentration: 8mM) worked out at 0.91 ± 0.033 and the NP40-soluble protein abundance (concentration: 10mM) was found to be 0.894 ± 0.051.

For the target DDX1 (UniProt Q92499), the NP40-soluble protein abundance by setting is: (concentration: 0.1mM) 1.02 ± 0.024; (concentration: 0.5mM) 1.02 ± 0.066; (concentration: 1mM) 0.941 ± 0.027; (concentration: 2mM) 0.971 ± 0.072; (concentration: 4mM) 0.997 ± 0.059; (concentration: 6mM) 0.993 ± 0.063. For the same target, the NP40-soluble protein abundance is, setting by setting: (concentration: 8mM) 0.971 ± 0.013; (concentration: 10mM) 0.961 ± 0.038.

On to UniProt Q12802|Q12802-2|Q12802-4, for which the NP40-soluble protein abundance (concentration: 0.1mM) was found to be 0.99 ± 0.12; the NP40-soluble protein abundance (concentration: 0.5mM) came to 1.01 ± 0.092; the NP40-soluble protein abundance (concentration: 1mM) is 1.01 ± 0.099; the NP40-soluble protein abundance (concentration: 2mM) came to 1 ± 0.12; the NP40-soluble protein abundance (concentration: 4mM) stood at 0.977 ± 0.11; the NP40-soluble protein abundance (concentration: 6mM) was 1.04 ± 0.11. For the same target, the NP40-soluble protein abundance runs as follows: (concentration: 8mM) 1.02 ± 0.1; (concentration: 10mM) 1.02 ± 0.084.

As to UniProt Q14789|Q14789-2, the NP40-soluble protein abundance is, setting by setting: (concentration: 0.1mM) 1 ± 0.019; (concentration: 0.5mM) 0.984 ± 0.041; (concentration: 1mM) 1.02 ± 0.022; (concentration: 2mM) 0.989 ± 0.049; (concentration: 4mM) 0.993 ± 0.026; (concentration: 6mM) 1 ± 0.035. In addition, the NP40-soluble protein abundance is, setting by setting: (concentration: 8mM) 1.02 ± 0.046; (concentration: 10mM) 1.01 ± 0.051.

Regarding KPNB1 (UniProt Q14974), the NP40-soluble protein abundance by setting is: (concentration: 0.1mM) 0.986 ± 0.053; (concentration: 0.5mM) 0.988 ± 0.03; (concentration: 1mM) 1.01 ± 0.035; (concentration: 2mM) 0.989 ± 0.037; (concentration: 4mM) 1.01 ± 0.041; (concentration: 6mM) 0.993 ± 0.033. For the same target, the NP40-soluble protein abundance is, setting by setting: (concentration: 8mM) 1 ± 0.033; (concentration: 10mM) 0.992 ± 0.028.

With LEMD2 (UniProt Q8NC56), the NP40-soluble protein abundance turned out to be 1.09 ± 0.04 (concentration: 0.1mM); 1.22 ± 0.11 (concentration: 0.5mM); 1.32 ± 0.076 (concentration: 1mM); 1.34 ± 0.15 (concentration: 2mM); 1.34 ± 0.088 (concentration: 4mM); 1.42 ± 0.11 (concentration: 6mM). The NP40-soluble protein abundance (concentration: 8mM) is 1.48 ± 0.14 and the NP40-soluble protein abundance (concentration: 10mM) is 1.49 ± 0.21.

Turning to UniProt Q12872|Q12872-2, the NP40-soluble protein abundance came to 0.979 ± 0.031 (concentration: 0.1mM); 1.04 ± 0.027 (concentration: 0.5mM); 1.17 ± 0.014 (concentration: 1mM); 1.24 ± 0.024 (concentration: 2mM); 1.42 ± 0.016 (concentration: 4mM); 1.52 ± 0.068 (concentration: 6mM). In addition, the NP40-soluble protein abundance runs as follows: (concentration: 8mM) 1.7 ± 0.13; (concentration: 10mM) 1.78 ± 0.13.
